PubChem BioAssay (NCI)
Compounds without any hit were thinned out: in the full panel of roughly 79,000, 15% have a hit. A number with no mark means an inactive call. Calls of active or inactive are those of the source. Rule as the data show it: active = growth inhibition above about 70%; inactive = the rest.

Assays:
[1] = NCI Yeast Anticancer Drug Screen. Data for the rad50 strain (AID 155);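 also: 0% = growth of vehicle-only cultures of the same strain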; conditions: S. cerevisiae rad50 strain growth inhibition; at 50.0 µM; stronger effect = higher value
Outline: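 Inhibition values express reduced yeast growth in compound-treated cultures relative to vehicle-treated controls.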

[2] = NCI Yeast Anticancer Drug Screen. Data for the mec2-1 strain (AID 157); conditions: S. cerevisiae mec2-1 strain, at 50.0 µM, stronger effect = higher value
Outline: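 Using mec2-1 yeast: add compound, measure growth, express inhibition versus vehicle-treated cultures.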

[3] = NCI Yeast Anticancer Drug Screen. Data for the sgs1 mgt1 strain (AID 161);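 also: 0% = growth of cultures given vehicle only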; conditions: S. cerevisiae sgs1 mgt1 strain, at 50.0 µM, stronger effect = higher value
Outline: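 This yeast growth screen uses a strain with defined DNA-repair lesions; compound-treated growth is compared with vehicle-treated growth.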

[4] = NCI Yeast Anticancer Drug Screen. Data for the cln2 rad14 strain (AID 165);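 also: 0% = growth equal to vehicle treated cultures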; conditions: S. cerevisiae cln2 rad14 strain, at 50.0 µM, stronger effect = higher value
Outline: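 Yeast strain cln2 rad14, bearing defects in cell cycle control and DNA repair, serves as the test system; values reflect growth inhibition compared with vehicle.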

[5] = NCI Yeast Anticancer Drug Screen. Data for the bub3 strain (AID 167); conditions: S. cerevisiae bub3 mutant strain, at 50.0 µM, stronger effect = higher value
Outline: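 Steps: expose the mutant yeast strain to compound; grow alongside vehicle-treated cultures; measure growth; express inhibition against the vehicle cultures.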

[6] = NCI Yeast Anticancer Drug Screen. Data for the mlh1 rad18 strain (AID 175); conditions: S. cerevisiae mlh1 rad18 strain growth inhibition; at 50.0 µM; stronger effect = higher value
Outline: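 Steps: expose repair-defective yeast to compound; measure growth; express inhibition against vehicle-treated controls.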

SMILES | growth inhibition [1] | growth inhibition [2] | growth inhibition [3] | growth inhibition [4] | growth inhibition [5] | growth inhibition [6]
COc1ccc(CCNC(=O)CCc2ccccc2CO)cc1OC | 15.8% | 13.9% | -36.9% | -5.9% | -39.2% | -5.9%
CCN(CC)CCOC(=O)c1ccc(NC(=O)OCCC(C)(C)CCOC(=O)Nc2ccc(C(=O)OCCN(CC)CC)cc2)cc1 | 6.85% | -18.4% | -9.25% | -23.6% | 8.25% | 16.2%
C1COC2(C1)CCCO2 | 21.6% | -0.5% | -27.2% | 3.5% | 23.2% | -2.95%
O=C(Nc1ccc([N+](=O)[O-])cc1)c1ccc(Cl)cc1 | -4.7% | 7.75% | -1.35% | -50.5% | 5.15% | -36.5%
CN(C)CCSc1nc2ccccc2s1 | 7.6% | 6.55% | 28.7% | 13.3% | -16.6% | 31.1%
COC(=O)C12CCC(C(=O)OC)(CC1)n1c(=O)n(-c3ccccc3)c(=O)n12 | -4.8% | -5.15% | -7.7% | -16.8% | -1.85% | -7.15%
CC1OC(Cc2ccccc2)OC1C (stereo unspecified) | 12.4% | 13.8% | 16.7% | 0.4% | 12.6% | 9.9%
CC(=O)c1ccc(C)cc1C | 27.9% | 4.35% | 15.3% | 2.65% | 15.4% | 2.95%
C(=C\c1cccs1)/c1csnn1 | 0.7% | 15.7% | 3.45% | 12.8% | -1.75% | -7.55%
N#Cc1ccc(/C=C\c2ccc(C#N)cc2)cc1 | -8.2% | 5.05% | 4.45% | 6.05% | 1.2% | -11.1%
COc1cc(C(O)CCBr)c(OC)cc1C (stereo unspecified) | -23.2% | -19.8% | -20.2% | -0.85% | -1.4% | 19.9%
CCOC(=O)C1=C(C)N[C@H](c2ccccc2[N+](=O)[O-])N[C@H]1c1ccccc1[N+](=O)[O-] | 22.2% | 19.7% | 19.9% | 7% | 1.45% | 9.25%
O=C(Nc1nncs1)c1ccncc1 | -14.8% | -5.75% | -13.2% | 7.1% | -28.8% | -46.1%
CCOc1ccccc1NC(=O)Nc1ccccc1Cl | -0.1% | -2.15% | 23.1% | -18.3% | 7.5% | 21.3%
CCOc1cc2c(cc1C(CC)c1ccccc1)OCO2 (stereo unspecified) | 6.75% | 12.6% | 9.75% | 3% | 17.6% | 14.7%
Nc1ccc(NC(=O)Nc2ccc(N)cc2)cc1 | 24.5% | 4.3% | 16.8% | 9.15% | 10.8% | 20.4%
CC(=O)c1cc2c(cc1C(C)C)CC[C@H]1[C@](C)(C#N)CCC[C@]21C | 1% | -1.15% | 1.25% | -26.6% | 15.9% | 31.3%
COC(=O)/C=C1/OC(c2ccc(C)cc2C)=CC1=O | 47.8% | 50.7% | 42.5% | 0.8% | 26.6% | 57.1%
C[N+](C)(C)CCCCCc1c2nc(c(CCCCC[N+](C)(C)C)c3ccc([nH]3)c(CCCCC[N+](C)(C)C)c3ccc([nH]3)c(CCCCC[N+](C)(C)C)c3nc1C=C3)C=C2 | 19.6% | 3.85% | 10% | 3.8% | 26.4% | 85.2% (active)
CCOc1ccc(Nc2ncnc3sc4c(c23)CCCC4)cc1 | 10.3% | -1% | -1.15% | 12.7% | 17.2% | 8.9%
O=C(Cn1c(=O)oc2ccc(C(=O)c3cccc(Cl)c3)cc21)c1ccccc1 | -47.4% | -3.15% | -20.6% | -19.5% | 11.3% | -28.1%

SMILES | growth inhibition [1] | growth inhibition [2] | growth inhibition [3] | growth inhibition [4] | growth inhibition [5] | growth inhibition [6]
COC(=O)CCN1CCN(CCO)CC1C (stereo unspecified) | -36.9% | -39.8% | -26.6% | -9.75% | -2% | -32.5%
CN1CCCC(CO)C1 (stereo unspecified) | -10.8% | -10.2% | -7.65% | 6.95% | 7.75% | -5.3%
O=C1c2ccccc2C(=O)N1CCc1ncc[nH]1 | 1.45% | 17% | 0.15% | -23.9% | 6.3% | 2.9%
CCCCCCCCCCCCCCCCCCCOc1ccc(OCCCCCCCCCC)cc1 | 33.9% | -2.05% | 24.6% | -10.4% | 0.2% | 7.15%
O=C(Nc1ccccc1)O/N=C(/c1ccccc1)c1cccnc1 | 15.2% | -5.1% | 13.2% | -3.3% | 15.2% | 6.3%
N#CC(NNC(=O)Cc1ccccc1)c1ccccc1O (stereo unspecified) | 0.8% | -10% | -2.05% | -19.4% | -21.7% | -12.8%
COc1cc2c(c(OC)c1OC)CCCC2=O | 0.2% | -10.4% | -4.5% | -130% | -4.7% | -4.9%
O=C(c1ccccc1)C(O)(c1ccccc1)c1ccccc1 | 37.5% | -18.2% | 3.8% | -31.1% | 22.1% | 0.8%
NC(=O)c1ccc(I)cc1 | 1.75% | 9.3% | 4% | -30.1% | -37% | 8.25%
Cc1nc2c(=O)n3c4c(cccc4c2o1)CCC3 | 14.4% | 10.4% | 21.6% | 14.5% | 14.5% | -48.4%
COc1ccccc1C/C(=N/O)c1ccccc1OC | 3.65% | -2.8% | 14.1% | 15.6% | -3.8% | 4.35%
CCc1cccc(C(C)C)c1NC(=O)C(=O)C1C(=O)Nc2ccccc2S1=O (stereo unspecified) | -3.95% | -13.6% | -16.9% | -11.2% | 2.4% | -29.1%
O=C(Oc1ccc(Cl)cc1)c1ccccc1 | 25.3% | -2.1% | -1.65% | 2.25% | -7.75% | -25.6%
CCOC(=O)C1(F)S(=O)(=O)OCCOS1(=O)=O | -12.9% | -9.95% | -11.4% | -18.4% | 6.3% | -9.8%
O=C(Nc1ccc(Cl)cc1C(F)(F)F)C(=O)C1CCCS1(=O)=O (stereo unspecified) | -7.05% | -10.9% | -4.5% | 12.9% | -6.4% | -8.8%
C/C(C=C(C#N)C#N)=C\c1cccc(F)c1 | 55.7% | 28.3% | 50.6% | 48.1% | 17.5% | 53.8%
CC(C)(C)N(Cc1ccccc1)C(=O)Nc1ccccc1 | 6.45% | 3.95% | 21.5% | 1.35% | 32.3% | 7.4%
CCCCNC(N)=O | -21.1% | -36.1% | -21.9% | -37.9% | -2.2% | -9.25%
O=C1CC=NC(=S)N1 | -0.6% | 7% | 8.75% | 7.95% | -2.7% | 28.4%
O=C(CC(c1ccccc1)N1CCCCC1)OC(c1ccccc1)c1ccc(Br)cc1 (stereo unspecified) | 12.9% | 4.05% | 11.6% | 7.95% | 6.4% | 2.8%
